Experimental data: PubChem BioAssay (NCI)
The panel holds about 79,000 compounds, 15% with a hit somewhere; the sample as a whole holds those more often. A number with no mark means an inactive call. Activity calls are given as the source filed them. Rule as the data show it: active = growth inhibition above about 70%; inactive = the rest.

Assays:
[1] = NCI Yeast Anticancer Drug Screen. Data for the rad50 strain (AID 155);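 also: 0% = growth of vehicle-only cultures of the same strain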; conditions: S. cerevisiae rad50 strain growth inhibition, active compounds read high
Outline: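 A DNA repair-deficient yeast mutant serves as the test organism; compound-induced growth inhibition is calculated against vehicle-treated cells.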

[2] = NCI Yeast Anticancer Drug Screen. Data for the mec2-1 strain (AID 157); conditions: S. cerevisiae mec2-1 strain, active compounds read high
Outline: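 Compounds were applied to mec2-1 yeast cells. Their growth was then compared with that of vehicle-treated cultures to give growth inhibition.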

[3] = NCI Yeast Anticancer Drug Screen. Data for the sgs1 mgt1 strain (AID 161);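 also: 0% = growth of cultures given vehicle only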; conditions: S. cerevisiae sgs1 mgt1 strain, active compounds read high
Outline: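 Compounds are added to genetically altered yeast, and growth is compared with cultures given vehicle alone to give percent inhibition.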

[4] = NCI Yeast Anticancer Drug Screen. Data for the cln2 rad14 strain (AID 165);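 also: 0% = growth equal to vehicle treated cultures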; conditions: S. cerevisiae cln2 rad14 strain, active compounds read high
Outline: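 Strain: cln2 rad14 yeast, altered in cell cycle control and DNA damage repair. Read-out: growth inhibition vs vehicle.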

[5] = NCI Yeast Anticancer Drug Screen. Data for the bub3 strain (AID 167); conditions: S. cerevisiae bub3 mutant strain, active compounds read high
Outline: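 Inhibition values come from growth of compound-treated mutant yeast normalised to vehicle-treated controls.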

[6] = NCI Yeast Anticancer Drug Screen. Data for the mlh1 rad18 strain (AID 175); conditions: S. cerevisiae mlh1 rad18 strain growth inhibition, active compounds read high
Outline: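 A repair-deficient yeast strain is exposed to test compound, and growth is scored relative to vehicle-treated controls.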

[7] = at 5.0 µM (retest, dose inferred, filed as 0.5)
[8] = at 50.0 µM (retest, dose inferred, filed as 5.0)

SMILES | growth inhibition [1, 7] | growth inhibition [1, 8] | growth inhibition ([1]; at 50.0 µM) | growth inhibition [2, 7] | growth inhibition [2, 8] | growth inhibition ([2]; at 50.0 µM) | growth inhibition [3, 7] | growth inhibition [3, 8] | growth inhibition ([3]; at 50.0 µM) | growth inhibition [4, 7] | growth inhibition [4, 8] | growth inhibition ([4]; at 50.0 µM) | growth inhibition [5, 7] | growth inhibition [5, 8] | growth inhibition ([5]; at 50.0 µM) | growth inhibition [6, 7] | growth inhibition [6, 8] | growth inhibition ([6]; at 50.0 µM)
O=C1CN(CCN2CCOCC2)CC(=O)N2CCCCN12 | 1% | -1% | 3.3% | -2% | -1% | 2.55% | 3% | 7% | 32.6% | -8% | 2% | 11.6% | -6% | -3% | 5.7% | -1% | -2% | 1.45%
Cc1[nH]c2c(C)c3c([nH]c4ccc(Cl)cc43)c(C)c2c(=O)c1C | -8% | 12% | 61.1% | -24% | 0% | 14.2% | -14% | 3% | 23.9% | -17% | 6% | 13.7% | -10% | -3% | 8.65% | -19% | -2% | 39.1%
Nc1ccccc1Sc1ccc(C(F)(F)F)cc1[N+](=O)[O-] | -1% | 23% | 99.1% (active) | 2% | 30% | 99% (active) | 0% | 23% | 99.2% (active) | -2% | 22% | 94.7% (active) | 6% | 26% | 98.7% (active) | -1% | 19% | 98.9% (active)
CSc1nc2c(c(=O)[nH]1)C1C=C(C)CCC1C(C)(C)C2 (stereo not given) | -5% | 97% (active) | 52.1% | -5% | 97% (active) | 56.1% | 0% | 97% (active) | 56% | -3% | 96% (active) | 69.2% | 10% | 97% (active) | 53.8% | -10% | 97% (active) | 51.6%
COc1cc(C(=O)C=[N+]=[N-])c([N+](=O)[O-])c(OC)c1OC | 12% | 77% (active) | 63.2% | 22% | 91% (active) | 90.8% (active) | 19% | 92% (active) | 91.8% (active) | 11% | 51% | 41.9% | 9% | 67% | 93.2% (active) | 8% | 89% (active) | 94.4% (active)
CN(C)c1ccc(/C=C(/NC(=O)c2ccccc2)c2nc3ccc(Cl)cc3[nH]2)cc1 | 16% | 16% | 64.7% | 6% | 6% | 68.3% | -2% | -2% | 67.2% | 16% | 16% | 60.5% | -8% | -8% | 71.5% (active) | -25% | -25% | 73.8% (active)
O=c1[nH]ncc(SCc2ccccc2)c1SCc1ccccc1 | 8% | 35% | 97.2% (active) | 3% | 53% | 97.9% (active) | 1% | 58% | 98% (active) | 8% | 31% | 96.1% (active) | 14% | 37% | 98.4% (active) | 8% | 57% | 96.5% (active)
CN(C)c1ccc(-c2c(C#N)c(S)n(NS(=O)(=O)c3ccccc3)c(=O)c2C#N)cc1 | 94% (active) | 96% (active) | 35.4% | 31% | 95% (active) | 75.3% (active) | 38% | 95% (active) | 61.2% | 50% | 69% | 31.8% | 45% | 93% (active) | 58.1% | 91% (active) | 94% (active) | 60.7%
CCCCC(CC)COC(=O)c1cc2ccccc2oc1=O (stereo not given) | 3% | 7% | 70.8% (active) | 1% | 13% | 61.8% | 3% | 21% | 68.5% | 5% | 4% | 49.5% | 11% | 35% | 79.6% (active) | 3% | 19% | 67.8%
Cc1ccc(S(=O)(=O)OC(C=O)C(O)C(O)COC(c2ccccc2)(c2ccccc2)c2ccccc2)cc1 (stereo not given) | 98% (active) | 98% (active) | 87.8% (active) | 98% (active) | 98% (active) | 84.5% (active) | 95% (active) | 95% (active) | 86.4% (active) | 99% (active) | 99% (active) | 84.8% (active) | 98% (active) | 98% (active) | 88.5% (active) | 99% (active) | 99% (active) | 85.2% (active)
